This note sets out measurements from PubChem BioAssay (EPA / NIEHS).

Experiment [1] can be described thus: IUF_NPC1_cytotoxicity_72hr: Cytotoxicity Assessment at 72 hours in the Leibniz Research Institute for Environmental Medicine (IUF) Neural Progenitor Cell Proliferation Assay (NPC1) (AID 2284332; active = hit-call score of the fitted dose curve at least 0.9, where 1 is the maximum;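 note: rising LDH signal means more cytotoxicity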). The method in brief:
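Spheres of primary human neural progenitors are plated one per well on day 0 in growth-factor medium and dosed at once. After three days at 37C, supernatant LDH is measured fluorimetrically via resazurin reduction.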

The nature of experiment [2]: CCTE_Mundy_HCI_iCellGluta_NOG_NeuronCount: CCTE's Neurite Outgrowth Assay in iCellGluta cells for Neuron Count, Mundy Lab (AID 2284340; active = hit-call score of the fitted dose curve at least 0.9, where 1 is the maximum;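 note: cells fixed about 48 h after compound addition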). In short, it runs like this: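 Neuron count read by automated high-content imaging of Hoechst 33342 and betaIII-tubulin/Alexa Fluor-488 labelling in human iPSC glutamatergic neurons. Activity fitted relative to DMSO.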
Experiment [3] can be described thus: CCTE_Deisenroth_5AR_NBTE_donor: CCTE's 5alpha-reductase NanoBRET Target Engagement Assay […], Deisenroth Lab (AID 2284319). The note with it: actives raise or lower the signal. The method in brief:
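SRD5A2-NanoLuc, HEK293T, 20 h expression. Chemical 10 nM - 29.9 uM, 8 conc, duplicate; 3 h preincubation + 2 h testosterone tracer. Nano-Glo substrate plus extracellular NanoLuc inhibitor; donor lum 460 nm. DMSO baseline, bidirectional fit.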

Experiment [4] can be described thus: CCTE_Deisenroth_5AR_NBTE_acceptor: CCTE's 5alpha-reductase NanoBRET Target Engagement Assay - Autofluorescence Screen, Deisenroth Lab (AID 2284321).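 Note: compound fluorescence in the acceptor channel under 460 nm excitation flags autofluorescence artifacts.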 Conditions: actives raise or lower the signal. In short, it runs like this: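 Autofluorescence check: ToxCast chemicals, nominal 100 uM, excitation 460 nm, n=3 runs. Acceptor fluorescence endpoint, bidirectional fit relative to DMSO. Parent assay in HEK293T, 5 h post-dose.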

For experiment [5], the system named is SRD5A2 (gene 6716). As to the kind of experiment: CCTE_Deisenroth_5AR_NBTE_ratio: CCTE's 5alpha-reductase NanoBRET Target Engagement Assay - Ratio, Deisenroth Lab (AID 2284322). Conditions: actives raise or lower the signal. In short, it runs like this:
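HEK293T transiently expressing SRD5A2-NanoLuc; cells exposed to chemical (8-point, 10 nM - 29.9 uM) for 5 h total, testosterone tracer added for final 2 h. NanoBRET acceptor/donor ratio (650/460 nm), bidirectional fit vs DMSO.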

Experiment [6] concerns TTR (gene 7276). Briefly: CCTE_GLTED_hTTR_0.5uM: CCTE's human Transthyretin (hTTR) Inhibition Assay, with 0.5uM TTR, Great Lakes Toxicology and Ecology Division (GLTED) Lab (AID 2284320). The method in brief:
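Cell-free displacement assay in which human TTR at 0.5 uM was incubated with test chemical for 2 h. Displacement of the ANSA probe was read by fluorescence at 380 nm excitation/475 nm emission. Loss of signal was fitted in the positive direction versus DMSO.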

The nature of experiment [7]: TAMU_PeakParms_SingleDonor1434_Asystole: Texas A&M University (TAMU) 1.5-hr Human Induced Pluripotent Stem Cell (iPSC)-derived Cardiomyocytes Calcium (Ca+2) Flux Assay for Cardiotoxicity: Asystole (quiescence of beating) (AID 2284328; active = hit-call score of the fitted dose curve at least 0.9, where 1 is the maximum). The method in brief:
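Donor 1434 iPSC-cardiomyocytes exposed 90 min at 37C, 5% CO2, to 0.2, 1, 10 and 100 uM in 0.5% DMSO. Ca2+ dye fluorescence gave average peak frequency; POD is EC95, a 95% beat-rate drop versus controls.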

Experiment [8] deals with Brachyury (BRA) Protein Expression, Deisenroth Lab, TBXT (gene 6862). As to the kind of experiment: CCTE_Deisenroth_DEVTOX-GLR_legacy_Bra: (Legacy) CCTE's DevTox GLR-Endo Assay Evaluation of Brachyury (BRA) Protein Expression, Deisenroth Lab (AID 2284329). The method in brief: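 RUES2-GLR human pluripotent cells are differentiated for 48 h and receive two chemical exposures 24 h apart, at 10 concentrations from 1 nM to 200 uM. Cells are fixed, nuclei stained and imaged. Bra+ cells are those with mean Bra intensity over 5x BMAD above the pluripotent control median, expressed as a percentage of cell count, after subtracting the 0.2% DMSO control median.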

Experiment [9] can be described thus: CCTE_Deisenroth_DEVTOX-GLR_legacy_CellCount: (Legacy) Viability Assessment in CCTE's DevTox GLR-Endo Assay, Deisenroth Lab (AID 2284331). Conditions: actives raise or lower the signal. The method in brief:
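Viability is taken from imaged nuclei counts in fixed RUES2-GLR cultures after 48 h of differentiation under two 24 h-spaced chemical exposures, 10 concentrations from 1 nM to 200 uM, gain or loss versus DMSO baseline.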

Experiment [10] concerns SRY-box transcription factor 17 (SOX17) Protein Expression, Deisenroth Lab, SOX17 (gene 64321). Briefly: CCTE_Deisenroth_DEVTOX-GLR_legacy_Sox17: (Legacy) CCTE's DevTox GLR-Endo Assay Evaluation of SRY-box transcription factor 17 (SOX17) Protein Expression, Deisenroth Lab (AID 2284341). Conditions: actives raise or lower the signal. The method in brief:
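Endoderm-differentiation readout in RUES2-GLR human pluripotent cells at 48 h, concentrations spanning 1 nM - 200 uM. Sox17-positive cells divided by total cell count; gain or loss relative to DMSO solvent control, n=4 experimental replicates.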

Inconclusive results are not listed. Active and inactive are the calls of the source. Rule for the calls, unless noted: active = hit-call score of the fitted dose curve at least 0.9, where 1 is the maximum; inactive = score below 0.9.

For `CN(C)CCOC(C)(c1ccccc1)c1ccccn1` (stereo not drawn), the compound was classed as inactive in experiment [1] and in [2].
Take `C[C@H]1O[C@@H](O[C@H]2[C@@H](O)C[C@H](O[C@H]3[C@@H](O)C[C@H](O[C@H]4CC[C@@]5(C)[C@H](CC[C@@H]6[C@@H]5C[C@@H](O)[C@]5(C)[C@@H](C7=CC(=O)OC7)CC[C@]65O)C4)O[C@@H]3C)O[C@@H]2C)C[C@H](O)[C@@H]1O`: the result in experiment [3] and in experiment [4] was inactive. Besides, the concentration at half-maximal activity (AC50) in experiment [5] was 0.354 µM (active).
For the compound `COc1ccc(N=Nc2cc(C)c(N=Nc3ccc(S(=O)(=O)O)cc3)cc2OC)cc1`, the AC50 in experiment [3] was 50 µM (active); in [4] it was 40.6 µM (active); in experiment [5], 87 µM (active).
Regarding `O=[N+]([O-])c1ccc(O)cc1C(F)(F)F`, the compound was classed as inactive in [3] and in experiment [4]. Also, in experiment [5], the AC50 is 50 µM (active).
Consider `O=C(Nc1ccc2c(O)c(N=Nc3ccc(N=Nc4ccc(S(=O)(=O)O)cc4)cc3)c(S(=O)(=O)O)cc2c1)c1ccccc1`, for which the concentration at half-maximal activity (AC50) in [3] is 9.98 µM (active); in [5], 11.6 µM (active). In addition, the compound was called inactive in experiment [4].
Take `C=CC(=O)OCCCC`: the result in [3], in experiment [4] and in experiment [5] was inactive.
Turning to `CCCCCCCC(=O)OCC(O)CO` (stereo not drawn), the outcome in experiment [3], in experiment [4] and in [5] was inactive.
As to `Nc1ccc(N)c2c1C(=O)c1ccccc1C2=O`, in experiment [3], the compound was classed as inactive. The concentration at half-maximal activity (AC50) in experiment [4] was 7.65 µM (active); in experiment [5], 2.08 µM (active).
On to `COCCOCCOCCO`, for which the outcome in experiment [1] and in experiment [2] was inactive.
Regarding `N[C@@H](Cc1cc(I)c(Oc2cc(I)c(O)c(I)c2)c(I)c1)C(=O)O`, in experiment [6], the AC50 was 0.205 µM (active).
As to `Cc1ccc(S(=O)(=O)Oc2ccc(N=Nc3ccc(-c4ccc(N=Nc5c(O)ccc6cc(S(=O)(=O)O)cc(S(=O)(=O)O)c56)c(C)c4)cc3C)cc2)cc1`, the compound was called inactive in experiment [3] and in experiment [4]. In [5], the concentration at half-maximal activity (AC50) is 11.9 µM (active).
With `COCCc1ccc(OCC(O)CNC(C)C)cc1` (stereo not drawn), the compound was classed as inactive in experiment [1] and in experiment [2].
Consider `Oc1c(Cl)cc(Cl)c(Cl)c1Cc1c(O)c(Cl)cc(Cl)c1Cl`, for which, in experiment [7], the half-maximal activity concentration (AC50) is 2.11 µM (active). Further, in experiment [1], the call was inactive.
Turning to `CC(C)NCC(O)COc1ccc(CC(N)=O)cc1` (stereo not drawn), the outcome in experiment [7] was inactive.
As to `CS(=O)(=O)OCCCCOS(C)(=O)=O`, the compound was classed as inactive in experiment [8]. Moreover, the figures for the AC50 in [9] and in [10] were 14.6 µM (active) and 47.3 µM (active), respectively.
With `Clc1ccc(C(c2ccccc2Cl)C(Cl)Cl)cc1` (stereo not drawn), the call in experiment [3], in [4] and in experiment [5] was inactive.
On to `CC(CN=Cc1ccccc1O)N=Cc1ccccc1O` (stereo not drawn), for which the call in experiment [3], in experiment [4] and in [5] was inactive.
For the compound `Nc1ccccc1[N+](=O)[O-]`, the result in experiment [3] and in [4] was inactive. Besides, the half-maximal activity concentration (AC50) in experiment [5] is 50 µM (active).
Consider `Cc1cc(S(=O)(=O)O)ccc1N=Nc1c(O)ccc2ccccc12`, for which the AC50 in experiment [3] was 18.3 µM (active); in experiment [5], 25 µM (active). Besides, the outcome in [4] was inactive.
For the compound `[O-]n1ccccc1=S.[O-]n1ccccc1=S.[Zn+2]`, the call in [3], in [4] and in experiment [5] was inactive.
With `CCCCCCCCCCCCCCN(CCO)CCO`, the concentration at half-maximal activity (AC50) in [3] was 62.3 µM (active); in experiment [4], 50 µM (active); in experiment [5], 77.7 µM (active).
On to `CC(=O)O[C@H]1C[C@@H]2CC[C@@]1(C)C2(C)C`, for which the outcome in experiment [3], in [4] and in [5] was inactive.

Usually AC50 stands for the concentration giving half of the maximal activity seen.
